# High-throughput results (PubChem)
# ST2 inh: blocks human ST2 binding to IL-33 | AlphaLISA ST2-Fc/biotin-IL-33 interaction, 1 h | inhibition, % for hits at 17 µM | actives 2.3% (n = 78,000) | AID 1259354; in the data active = inhibition above about 30%
# Target sequence (Q01638 whole entry, looked up): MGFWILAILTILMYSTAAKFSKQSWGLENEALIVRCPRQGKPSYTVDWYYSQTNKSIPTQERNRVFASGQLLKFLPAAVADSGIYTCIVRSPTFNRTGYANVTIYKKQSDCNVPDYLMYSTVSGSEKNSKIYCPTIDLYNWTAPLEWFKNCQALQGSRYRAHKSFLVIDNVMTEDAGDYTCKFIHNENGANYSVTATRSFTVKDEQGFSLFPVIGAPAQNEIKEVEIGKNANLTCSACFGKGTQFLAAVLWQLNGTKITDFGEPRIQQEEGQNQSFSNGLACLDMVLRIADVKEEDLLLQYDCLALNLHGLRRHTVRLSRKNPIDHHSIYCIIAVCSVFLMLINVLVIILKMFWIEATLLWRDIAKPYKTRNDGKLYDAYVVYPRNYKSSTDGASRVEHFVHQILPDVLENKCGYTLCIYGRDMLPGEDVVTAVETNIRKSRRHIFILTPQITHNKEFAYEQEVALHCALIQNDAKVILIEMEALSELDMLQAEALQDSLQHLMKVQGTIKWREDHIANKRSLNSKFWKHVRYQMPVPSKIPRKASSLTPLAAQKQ
# An asterisk follows results filed as active; i = inactive; ! = a repeat was not active. Many of the other results were omitted from the sample, so hits are more common in it than they were.
SMILES,ST2 inh
CCOC(=O)c1c(NC(=O)COc2ccc(Cl)cc2Br)sc(C)c1C,i
O=C(Nc1c(-c2ccc(F)cc2)nc2ccccn12)c1ccccc1,i
CSc1nnc2c(n1)OC(c1cc(O)ccc1Cl)Nc1ccccc1-2 (stereo not drawn),i
COc1ccc2cc(C(=O)NC(C)=O)c(=Nc3ccc(C#N)cc3)oc2c1,37%*
O=c1/c(=C/c2cccc([N+](=O)[O-])c2)sc2n1CN(c1cccc(F)c1)CN=2,i
CCc1cc2c(=O)oc(-c3ccccc3C)nc2s1,33%*
c1ccc(-c2nc3c(c(N4CCN(Cc5cnc(N6CCCC6)s5)CC4)n2)CCC3)cc1,i
CC1=C(C(=O)N2CCC(C(=O)Nc3ccc(-c4cccc(C)c4)cc3)CC2)OCCO1,i
CCCCC1(C)OC(=O)C(=Cc2ccc(N(CC)CC)cc2)C(=O)O1 (stereo not drawn),33%*
COc1ccc(Br)cc1CN(C)CCN(C)C,i
CCN(CC)c1ccc(CNc2ccc3c(c2)ncn3CC)cc1,52%*!
COc1ccc2nc3sc(C(=O)N(C)Cc4ccccc4)cc3cc2c1,i
COc1cccc(NC(=O)CSCc2ccc(Cl)cc2)c1,i
Cc1ccnc(NS(=O)(=O)c2ccc(NC(=O)CSc3nc4ccccc4[nH]3)cc2)n1,i
COc1ccc(C(=O)NN2C(=O)C3C(C2=O)[C@@H]2C=C[C@H]3[C@H]3C[C@H]32)cc1 (stereo partly drawn),i
CCCSc1nc2c(c(=O)n1-c1ccc(F)cc1)SCC2,i
O=S(=O)(c1ccccc1)c1cccc(S(=O)(=O)N2CCOCC2)c1,i
Cc1cccc(C2C3=C(Nc4c2c(=O)n(C)c(=O)n4C)c2ccccc2C3=O)c1 (stereo not drawn),i
CCOc1ccc(N=CNc2ccc(OCC)cc2)cc1,i
CCc1ccccc1NC(=O)COc1ccc(Cl)cc1Cl,i
Cc1ccc(-c2noc([C@@H]3C[C@@H](O)CN3C(C)C)n2)cc1F,i
Cn1cnc2cc(NCc3ccccc3Cl)ccc21,i
Cc1cc(C)cc(NC(=O)CC(=O)N(C)C(C)c2ccon2)c1 (stereo not drawn),i
CCCCc1ncc(CN2CCc3[nH]cnc3C2c2cccc(O)c2)[nH]1 (stereo not drawn),37%*
N#Cc1ccc(C(=O)Nc2ccc(-c3nc4ccccc4s3)cc2)cc1,32%*
SMILES,ST2 inh
CCN(CC)CN1C(=O)C(=Nc2cccc(C(F)(F)F)c2)c2ccccc21,32%*
Cn1c(SCc2ccc(Cl)cc2)nnc1-c1ccc(N)cc1,i
COc1ccc(C2C(=C(O)c3ccc(C)cc3)C(=O)C(=O)N2Cc2ccccc2)cc1OC (stereo not drawn),i
Brc1ccc(-c2noc(COc3ccccc3)n2)cc1,i
COc1ccc(-c2nc(N3CCCCCC3)nc3nn4c(C)cc(C)nc4c23)cc1,i
O=C(CN1CCN(Cc2cccc(Cl)c2)C1=O)NCc1cccnc1,i
COc1ccc(S(=O)(=O)N2CCN(S(=O)(=O)c3cc4c5c(c3)CCN5C(=O)CC4)CC2)cc1,i
CC(=O)n1cc(/C=C2\N=C(c3cccc(C)c3)OC2=O)c2cc(Br)ccc21,i
COc1cc(OC)cc(C(=O)Nc2nc3ccc4sc(C)nc4c3s2)c1,i
C=CCSc1nnc2n(C)c(=O)c3c(n12)-c1ccccc1CC31CCCCC1,38%*
CCOC(=O)c1ccc(NC2=NC3CS(=O)(=O)CC3S2)cc1 (stereo not drawn),i
Cc1ccc(C)c(CN2CCN(Cc3ccc(C)o3)C(CCO)C2)c1 (stereo not drawn),i
Cn1cc(/C=C2\C(=O)NN(c3ccccc3)C2=O)c2ccccc21,i
COc1ccc(Nc2cc(C)nc(Nc3ccc(NC(=O)CCC4CCCC4)cc3)n2)cc1,30%*
CCN1CCCC1CNC(=O)C1(O)c2ccccc2NC(=O)N1c1ccc(Cl)c(Cl)c1 (stereo not drawn),i
COc1ccc(N(CC(=O)Nc2ccc(F)cc2)S(=O)(=O)c2ccccc2)c(OC)c1,i
Cc1ccc(C2C(C#N)=C(N)Oc3c2sc2ccccc32)o1 (stereo not drawn),39%*
O=C1C2C3CCC(C3)C2C(=O)N1c1ccc(Cl)c(F)c1 (stereo not drawn),i
Cc1ccc(CN2CCSc3ccc(C(=O)NCCCOC(C)C)cc32)cc1,i
Fc1ccccc1OCCCn1ccnc1,i
O=C(Nc1ccc2c(c1)OCO2)c1ccc(Br)cc1,i
CC(=O)c1cccc(N2C(=O)[C@H]3[C@@H](C2=O)[C@@]2(CO)C=C[C@H]3O2)c1,i
Cc1ccc(CCC(=O)N2CCC(Cn3cc(CO)nn3)CC2)cc1C,i
CC(=O)[C@]1(O)Cc2c(O)c3c(c(O)c2[C@@H](O[C@H]2C[C@H](N)[C@H](O)[C@H](C)O2)C1)C(=O)c1ccccc1C3=O,34%*
Cc1ccc(OCCn2nnc3ccccc32)c(C)c1,i
CC1=NN(c2ccccc2)C(=O)/C1=C/c1ccc(O)c(Br)c1,i
CCn1c(/C=C/c2cccnc2)nc2ccccc2c1=O,96%*
CCc1nc(NC(=O)NCc2ccccc2-n2cccn2)nn1C,i
CCOc1ccc(N=C/C(=C/Nc2ccc(OCC)cc2)c2ccccc2)cc1,36%*
